# Compounds with a hit are over-represented: about 4.5% of the library has one in this group of screens.
# CSC inhib = cancer stem cell viability inhibitors, primary screen, luminescence; cancer stem cell-like cells viability; inhibition, % at 7.5 µM; actives 1.1% (n = 300,000); in the data active = inhibition above about 75%; tested in HMLE shEcad cells
# aSyn UTR inh = MLPCN primary screen, SNCA 5' untranslated region | alpha-synuclein 5'UTR reporter, inhibitor activity | inhibition, % (tested at 7.5 µM) | actives 0.82% (n = 300,000); in the data active = inhibition above about 60%;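 also: H4 neuroglioblastoma cells stably carrying SNCA 5'UTR luciferase fusion; 0% = DMSO wells and 100% = positive control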
# Mdm2-MdmX inh = inhibitors of human Mdm2-MdmX association, primary screen, cell-based, luminescence, split luciferase, SaOS-2, uHTS. Protein Mdm4 (Homo sapiens) + E3 ubiquitin-protein ligase Mdm2 (Homo sapiens), …. SaOS-2 split-luciferase Mdm2/MdmX complementation. inhibition, % at 8 µM. actives 3% (n = 330,000). AID 485346, 2010;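 active = inhibition of at least 50% at 8 µM in the primary screen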
# 697 NFkB inh = inhibitors of PMA/ionomycin-induced NF-kB reporter, 697 cells, primary screen, B-cell NF-kB inhibitor project, cell-based, luminescence, uHTS. actives 0.33% (n = 330,000). 697 B-cell NF-kB luciferase reporter, 16 h. inhibition, % at 4 µM. AID 435022, 2010; in the data active = inhibition above about 35%
# Jurkat NFkB inh = inhibitors of induced NF-kB luciferase reporter, primary screen, TCR NF-kB activation inhibitor project, cell-based, luminescence, uHTS; inhibition, % at 4 µM; Jurkat, PMA/ionomycin-induced NF-kB luciferase reporter; actives 0.53% (n = 330,000); in the data active = inhibition above about 50%
# Gli-Sufu antag = Gli-Sufu pathway antagonists, primary screen, luciferase luminescence, Sufu-KO-LIGHT cells, uHTS; Sufu-KO-LIGHT fibroblasts, Gli luciferase reporter luminescence; inhibition, % at 5 µM; actives 0.74% (n = 340,000); AID 588413, 2011;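 active = inhibition above about 55%, limit read from the data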;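 also: 0% = DMSO-treated cells and 100% = wells with medium but no cells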
# Gli antag conf = Gli-SUFU pathway antagonists, confirmation, single concentration, luciferase luminescence, Sufu-KO-LIGHT cells. actives 40% (n = 2,500). Gli luciferase reporter. AID 602428, 2012. inhibition, % at 5 µM. shares compounds with Gli-Sufu antag;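 active = mean inhibition at 5 µM reaching about 45%, limit read from the data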;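 also: plate controls were DMSO-treated cells for no effect and wells lacking cells for full effect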
# Gli cytotox = cytotoxicity in Sufu-KO-LIGHT cells, confirmation, cytotoxicity control for Gli-SUFU antagonist project, cell-based, ATP luminescence, single concentration; shares compounds with Gli-Sufu antag; cytotoxicity, % at 5 µM; actives 32% (n = 2,500);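 active = mean cytotoxicity at 5 µM above about 25%, limit read from the data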;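 also: cells exposed to compound overnight for roughly 16 to 18 hours; plate controls were DMSO wells with cells for no effect and medium without cells for full effect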
# Wnt3a cs = Wnt3a reporter signal inhibition, confirmation, counter-screen for Gli-SUFU antagonist project, Wnt-LIGHT cells, luminescence, single concentration | actives 20% (n = 2,500) | inhibition, % at 6.25 µM | shares compounds with Gli-Sufu antag | AID 651995, 2013 | Wnt3a-driven luciferase reporter;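 active = mean inhibition above about 25%, limit read from the data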
# The depositor's hits bear a star; . = no result given.
SMILES,CSC inhib,aSyn UTR inh,Mdm2-MdmX inh,697 NFkB inh,Jurkat NFkB inh,Gli-Sufu antag,Gli antag conf,Gli cytotox,Wnt3a cs
Cc1nnsc1C(=O)N/N=C/c1ccc(OC(F)(F)F)cc1,-3.8,-13.8,-9.2,-13.8,7.5,-4.1,.,.,.
COc1ccc(CCNC(=O)CCS(=O)(=O)c2ccc3c(c2)NC(=O)CO3)cc1OC,-5.4,3.2,14.0,5.2,-0.4,25.2,.,.,.
CCOc1ccc2nc(Cl)c(CN(C(=O)c3cnccn3)C3CCCC3)cc2c1,-6.7,17.4,4.4,-17.1,11.4,9.1,.,.,.
CC1=C(C(=O)OCC(C)C)C(c2cccc(F)c2)N2C(=O)C(C)SC2=N1 (centres undefined),-7.1,-10.9,10.8,-6.5,-10.8,65.3*,10.9,-3.4,-12.1
C=CCOc1nc2c(c(=O)n(C)c(=O)n2C)n1Cc1ccc(Cl)cc1,-10.7,21.8,15.9,-83.7,23.1,72.0*,60.9*,27.3*,23.1
CCN1C(=O)[C@H]2[C@@H](c3ccc(-c4ccc(F)cc4)c(OC)c3)N3CCC[C@@]3(C(=O)OC)[C@H]2C1=O,8.3,8.3,25.6,12.8,5.9,-5.1,.,.,.
CCc1noc(C)c1C(=O)N1CCN(c2cccc(C)c2C)CC1,.,9.5,15.2,-10.2,-0.1,5.7,.,.,.
Cc1ccc(SC[C@H](Cc2ccccc2)N2CCN(CCc3ccccc3)CCC2=O)cc1,22.0,26.1,17.8,12.1,4.2,15.3,.,.,.
Cc1ccc(S(=O)(=O)N(Cc2ccccc2)c2ccccc2C(=O)NCc2ccco2)cc1,.,10.8,24.8,6.9,-12.2,96.3*,22.9,22.2,4.5
COc1cccc(OC)c1/C(O)=C(\C#N)c1nc2ccccc2[nH]1,4.1,-1.3,-8.7,4.0,-2.0,51.4,19.1,22.1,-7.3
O=C(C[C@@H]1C/C=C\C[C@@H](NC(=O)OCC2c3ccccc3-c3ccccc32)C(=O)OC[C@@H](Cc2ccccc2)NC1=O)NCCO,.,.,-4.8,-5.8,-6.4,54.0,61.7*,28.0*,-68.9
CCN(CC)c1ccc(/C=N/NC(=S)NC)c(O)c1,-0.4,-94.0,22.3,-19.4,-40.4,84.4*,24.9,20.7,-98.8
COc1ccc(-c2nc(CCl)cs2)cc1OC,3.6,-17.5,11.8,-6.6,-23.5,60.3*,10.1,16.1,-14.8
Cc1ccc(C)c(S(=O)(=O)N2CCN(C(=O)C3CCN(c4ncnc5sc(C)c(C)c45)CC3)CC2)c1,.,9.7,22.5,-56.8,19.7,73.0*,34.3,24.7,-10.8
O=C(Nc1ccc(Cl)cc1)N1CCOCC1,-8.7,-10.8,-29.8,5.3,-3.9,-13.2,.,.,.
COc1ccc(-c2noc(CSc3nc4sc(C)c(C)c4c(=O)n3-c3ccccc3)n2)cc1,10.8,11.6,44.3,1.1,-3.1,8.4,.,.,.
COc1cc(C)c(CN2CCC(n3nccc3NC(=O)C3CCOC3)CC2)cc1C (centres undefined),1.5,-14.0,16.7,-4.0,-25.2,59.4*,14.0,7.3,-13.3
CCOc1ccccc1NC(=O)C(=O)NCCC1=CCCCC1,8.9,19.9,14.0,-8.8,4.4,-1.2,.,.,.
COc1ccccc1CN1CCNC(=O)C1CC(=O)NCC1CCOCC1 (centres undefined),0.9,-1.9,-11.4,-6.5,3.1,-9.0,.,.,.
COc1ccc(-c2cn(-c3ccc(Cl)cc3)c3[n+]2CCCCC3)cc1,17.4,14.9,21.6,-17.8,18.0,80.5*,78.5*,31.0*,20.3
O=C(O)CSCC(=O)Nc1ccccc1SCCS(=O)(=O)c1ccc(Cl)cc1,1.4,-3.2,.,.,.,9.8,.,.,.
Cc1ccc2c(c1)c(C)cc[n+]2Cc1ccccc1,.,-11.3,-0.3,-22.9,27.9,57.7*,60.3*,29.6*,13.0
CC(=O)c1ccc(NC(=O)Nc2ccc(NS(=O)(=O)c3ccc(C)cc3)cc2)cc1,0.7,-9.6,-2.3,-6.2,1.5,75.2*,21.7,5.9,25.0*
CC1Cc2ccccc2N1S(=O)(=O)c1cccc(C(=O)NCCCO)c1 (centres undefined),10.0,6.0,0.7,4.6,-22.3,5.1,.,.,.
Cc1snc2sc(C(=O)c3ccc(Br)cc3)c(N)c12,16.7,-101.4,11.8,-147.9,-129.1,-59.2,.,.,.
SMILES,CSC inhib,aSyn UTR inh,Mdm2-MdmX inh,697 NFkB inh,Jurkat NFkB inh,Gli-Sufu antag,Gli antag conf,Gli cytotox,Wnt3a cs
CCNc1nc(OC)nc(N(OC)S(=O)(=O)c2ccc(C)cc2)n1,-7.2,18.0,-0.6,-22.4,-8.2,52.6,24.4,4.9,-21.9
COc1cc(CCNC2=CC(=O)c3ncccc3C2=O)ccc1O,.,.,.,.,.,17.6,.,.,.
O=C(Cc1ccc(F)cc1)NCCS(=O)(=O)N1CCN(c2ccccc2)CC1,-6.3,11.2,24.5,0.9,5.0,97.3*,9.8,8.1,-55.6
COc1ccc(N2C(N)=NC(N)=NC23CCCC3)cc1,2.5,0.6,11.7,5.9,-3.5,-0.6,.,.,.
CC(=O)N1CC=CC1(CC(C)C)C(=O)NCCc1c[nH]c2ccccc12 (centres undefined),-14.5,3.8,-6.9,-20.4,-6.0,95.0*,26.4,-4.0,-22.0
CCC1(C)Cc2ccccc2-c2c1c(=O)n(Cc1ccccc1)c1nnnn21 (centres undefined),134.7*,3.1,20.6,-34.1,-7.4,75.0*,27.6,3.2,-1.2
COc1cc(OC)c2c(-c3cccc(-c4ccc(C#N)cc4)c3)cc(=O)oc2c1,.,.,42.7,-37.7,.,1.2,.,.,.
CCN(CC)S(=O)(=O)c1ccc(NC(=S)Nc2ccc(F)cc2)cc1,-15.7,-0.9,2.9,-4.9,8.3,4.4,.,.,.
CCCC(=O)Nc1c(C(=O)OCC)[nH]c2ccccc12,-6.8,0.0,7.4,-7.6,-15.5,75.4*,14.8,17.1,-49.3
CC(C)(C)NC(=O)NC(=O)C[n+]1ccc(Cc2ccc([N+](=O)[O-])cc2)cc1,-12.7,6.4,23.6,14.9,11.2,12.6,.,.,.
CCn1cc(C(=O)NCCCN2CCC(C)CC2)c(=O)c2cc(S(=O)(=O)N(C)C3CCCCC3)ccc21,12.1,-19.5,39.0,-19.5,-17.5,38.8,.,.,.
O=C(Nc1ccccc1)Nc1cccc(C(F)(F)F)c1,-1.5,-73.1,29.1,2.8,-23.3,-6.6,.,.,.
CCN1C(=O)C(C(=O)c2ccccc2)SC1=S (centres undefined),12.5,-4.2,10.3,15.4,2.9,-19.8,.,.,.
